# Laboratory results: PubChem BioAssay (NCATS)
# Where “and” joins values, the source holds several entries; their conditions need not be identical. Equal values may be shown once. Inconclusive results are not listed. A call without a number means that no potency is given here. Calls of active or inactive are those of the source. Unless noted, calls come from the whole dose curve; as a rule, active = well fitted curve in the direction sought with a large enough effect; inconclusive = small, poorly fitted or top-dose-only effect, or another doubt; inactive = no such curve, though single readings can be large; an effect the other way counts as inactive or inconclusive.
# How the values were obtained:
# [1] = Cell Viability - LYMP2-001 (AID 921); note: series mostly up to about 92 µM; nearly all actives have a fitted effect of over 70% in size
# Procedure, shortened: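 Cellular ATP loss read by luciferase luminescence after 24 h compound exposure at 37 C in complete medium. LYMP2-001 lymphoblastoid cells, 2500/well; qHTS concentration-response data fitted with Hill equation for AC50.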
# [2] = MultiTox-Fluor Cytotoxicity Assay - LYMP1-001 - Live Cells (AID 947)
# [3] = Cell Viability - LYMP1-003 - Assay at 40 hr (AID 964); note: series mostly up to about 92 µM; nearly all actives have a fitted effect of over 60% in size
# Procedure, shortened: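 Acute toxicity is scored as a concentration-dependent loss of intracellular ATP in LYMP1-003 cells (2500/well, complete medium) after 40 hr at 37 C, measured by CellTiter-Glo luminescence; AC50 values derive from standard Hill modelling.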
# [4] = Cell Viability - LYMP2-004 (AID 966); note: nearly all actives have a fitted effect of over 65% in size
# Procedure, shortened: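 Viable-cell number estimated from ATP luminescence (CellTiter-Glo) in 2500 human lymphoblastoid cells/well after 24 hr at 37 C with compound. AC50 fitted to the standard Hill equation.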
# [5] = Cell Viability - LYMP2-005 (AID 967); note: series mostly up to about 92 µM
# Procedure, shortened: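 LYMP2-005 human lymphoblastoid cells (2500/well) were treated with compounds for 24 h at 37 C. Intracellular ATP was then measured by CellTiter-Glo luminescence after 30 min at room temperature. AC50 values came from Hill-equation fits of qHTS concentration-response data.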
# [6] = Cell Viability - LYMP2-009 (AID 968); note: series mostly up to about 92 µM; nearly all actives have a fitted effect of over 55% in size
# [7] = Cell Viability - LYMP2-017 (AID 972); note: series mostly up to about 92 µM; nearly all actives have a fitted effect of over 55% in size
# Procedure, shortened: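 In this qHTS format, lymphoblastoid cells in complete medium receive test compound for a day at 37 C before ATP content is quantified by luciferase luminescence. Reported AC50 figures come from standard Hill-equation curve fitting.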
# [8] = Cell Viability - LYMP2-019 (AID 973); note: nearly all actives have a fitted effect of over 55% in size
# Procedure, shortened: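 AC50 values come from Hill-equation modelling of qHTS concentration-response curves, where viability is measured as luciferase-based ATP luminescence in the lymphoblastoid line after 24 hr compound exposure in complete culture medium.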
# [9] = Cell Viability - LYMP2-002 (AID 977); note: series mostly up to about 92 µM
# Procedure, shortened: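 In this qHTS viability screen, 2500 human lymphoblastoid cells per well receive compound for 24 hr at 37 C, and luciferase-based ATP luminescence gives the viability signal. Tetraoctylammonium bromide serves as positive control.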
# [10] = Cell Viability - LYMP2-006 (AID 978); note: series mostly up to about 92 µM; nearly all actives have a fitted effect of over 60% in size
# Procedure, shortened: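 Potency values are Hill-fit AC50s for decreases in intracellular ATP (CellTiter-Glo luminescence). LYMP2-006 lymphoblastoid cells, 2500 per well, were exposed to compound in complete culture medium for 24 hr at 37 C.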
# [11] = Cell Viability - LYMP2-020 (AID 986); note: series mostly up to about 92 µM; nearly all actives have a fitted effect of over 55% in size
# Procedure, shortened: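 Cells at 2500 per well receive a 24 hr compound exposure at 37 C. Viability is measured as ATP-dependent luciferase luminescence, with AC50 modeled from qHTS concentration-response curves.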
# [12] = Cell Viability - LYMP2-022 (AID 987); note: nearly all actives have a fitted effect of over 55% in size; note: potency is the fitted concentration of half-maximal effect
# Procedure, shortened: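 In this qHTS cytotoxicity screen, compound titrations were incubated 24 hr at 37 C with human lymphoblastoid cells in complete medium. Luciferase-based ATP luminescence provided the viability signal.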
# [13] = Cell Viability - LYMP2-024 (AID 988); note: nearly all actives have a fitted effect of over 60% in size
# Procedure, shortened: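 Cells at 2500 per well received compound for 24 hr after a 5 hr settling period. Viability was scored by CellTiter-Glo luminescence, with AC50 from Hill fits.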
# [14] = qHTS assay for small molecule antagonists of retinoid X receptor alpha signaling (AID 588546; active = well fitted inhibition curve with a large enough effect in the signal ratio, with a control signal flat, not every such curve was filed as active; the % refers to the signal ratio; note: potency is the fitted concentration of half-maximal effect;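 for max response: cells stimulated with 9-cis-retinoic acid as agonist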); conditions: HEK293T RXRa-UAS-bla, beta-lactamase ratio, antagonist mode; measured here: W530 green channel, cytotoxicity proxy
# Procedure, shortened: (§1)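 Beta-lactamase reporter inhibition, read as CCF4 fluorescence ratio (ex 405, em 460/530 nm) after 2 h at RT. HEK293T UAS-bla cells, 2500/well, were stimulated with 9-cis-RA at 500 or 100 nM final alongside test compound for 18 h at 37 C.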
# [15] = target: Retinoic acid receptor RXR-alpha (Homo sapiens) (UniProt P19793); assay: as above; conditions: HEK293T RXRa-UAS-bla, beta-lactamase ratio, antagonist mode
# Retinoic acid receptor RXR-alpha (Homo sapiens), sequence (P19793 whole entry, looked up): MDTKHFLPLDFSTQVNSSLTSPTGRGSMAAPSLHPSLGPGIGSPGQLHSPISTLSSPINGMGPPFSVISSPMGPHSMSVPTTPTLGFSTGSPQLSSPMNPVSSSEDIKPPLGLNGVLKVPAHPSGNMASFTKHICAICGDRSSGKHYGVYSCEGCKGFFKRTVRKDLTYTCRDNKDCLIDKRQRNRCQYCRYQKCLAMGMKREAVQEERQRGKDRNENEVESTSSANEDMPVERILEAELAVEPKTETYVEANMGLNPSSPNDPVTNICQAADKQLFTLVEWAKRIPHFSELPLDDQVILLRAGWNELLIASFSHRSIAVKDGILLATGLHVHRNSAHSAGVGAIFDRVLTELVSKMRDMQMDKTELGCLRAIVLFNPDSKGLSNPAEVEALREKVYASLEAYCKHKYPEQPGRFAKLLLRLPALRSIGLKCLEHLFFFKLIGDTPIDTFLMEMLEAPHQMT
# Procedure, shortened: as §1
# [16] = target: Thyroid hormone receptor beta (Homo sapiens) (UniProt P10828); assay: qHTS assay for small molecule antagonists of thyroid hormone receptor beta signaling (AID 588547; active = well fitted inhibition curve with a large enough effect in the signal ratio, with a control signal flat, not every such curve was filed as active; the % refers to the signal ratio;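 note: cells stimulated with 0.4 nM T3 agonist during compound exposure; series mostly up to about 77 µM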); conditions: TR-UAS-bla HEK293, beta-lactamase ratio, antagonist mode, 18 h
# Thyroid hormone receptor beta (Homo sapiens), sequence (P10828 whole entry, looked up): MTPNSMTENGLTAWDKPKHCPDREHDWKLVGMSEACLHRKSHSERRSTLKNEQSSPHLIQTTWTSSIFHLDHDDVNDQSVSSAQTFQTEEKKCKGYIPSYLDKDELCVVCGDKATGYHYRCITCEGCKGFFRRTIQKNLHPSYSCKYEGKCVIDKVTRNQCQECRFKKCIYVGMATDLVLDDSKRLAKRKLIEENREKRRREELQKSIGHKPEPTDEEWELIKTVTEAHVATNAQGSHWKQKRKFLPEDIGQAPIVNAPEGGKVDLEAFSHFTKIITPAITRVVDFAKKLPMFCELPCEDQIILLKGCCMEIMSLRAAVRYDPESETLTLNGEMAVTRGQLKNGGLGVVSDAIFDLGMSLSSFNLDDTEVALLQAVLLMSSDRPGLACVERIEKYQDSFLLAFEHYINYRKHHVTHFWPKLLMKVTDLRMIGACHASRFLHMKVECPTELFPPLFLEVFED
# Procedure, shortened: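 TR-UAS-bla GripTite HEK293 cells in 2% charcoal/dextran FBS medium were preincubated 4 h at 37 C, given compound (0.59 nM to 92 uM) plus 0.4 nM T3 (final) for 18 h, then CCF4 for 2 h at RT; Hill fit gave IC50.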
# [17] = qHTS assay for small molecule disruptors of the mitochondrial membrane potential - 5 hr assay (AID 651755; calls by dose curve; note: nearly all actives have a fitted effect of over 40% in size; note: potency is the fitted concentration of half-maximal effect)
# Procedure, shortened: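 Seed HepG2 overnight, add compound, incubate 5 hr at 37C and 5% CO2, stain 30 min with Mito-MPS, then measure monomer (490/535 nm) and aggregate (540/590 nm) fluorescence.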
# [18] = Cell Viability - H-4-II-E (AID 543);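 note: cells exposed to compound for 40 hours; nearly all actives have a fitted effect of over 35% in size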; note: potency is the fitted concentration of half-maximal effect
# Procedure, shortened: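 AC50 from Hill-modelled qHTS concentration-response curves. H-4-II-E rat hepatoma cells in complete medium, 40 hr exposure at 37 °C, viability by CellTiter-Glo ATP luminescence.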
# [19] = qHTS assay for environmental chemicals that activate the Aryl hydrocarbon Receptor (AhR) signaling pathway (AID 651777); conditions: 1A2-DRE human hepatoma cells, luciferase, 24 h; activation: stronger effect = higher value; note: nearly all actives have a fitted effect of over 15% in size; note: potency is the fitted concentration of half-maximal effect
# Procedure, shortened: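 1A2-DRE human hepatoma reporter line; 1,200 cells/well; cmpd or DMSO 24 h, 37 C/5% CO2; One-Glo 30 min RT; luciferase lum.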
# [20] = target: Nuclear receptor subfamily 1 group I member 2 (Rattus norvegicus) (UniProt Q9R1A7); assay: qHTS assay for small molecule activators of the rat pregnane X receptor (rPXR) signaling pathway (AID 651751; call rule not given here); conditions: rPXR reporter cells, luciferase (One-Glo), 24 h
# Nuclear receptor subfamily 1 group I member 2 (Rattus norvegicus), sequence (Q9R1A7 whole entry, looked up): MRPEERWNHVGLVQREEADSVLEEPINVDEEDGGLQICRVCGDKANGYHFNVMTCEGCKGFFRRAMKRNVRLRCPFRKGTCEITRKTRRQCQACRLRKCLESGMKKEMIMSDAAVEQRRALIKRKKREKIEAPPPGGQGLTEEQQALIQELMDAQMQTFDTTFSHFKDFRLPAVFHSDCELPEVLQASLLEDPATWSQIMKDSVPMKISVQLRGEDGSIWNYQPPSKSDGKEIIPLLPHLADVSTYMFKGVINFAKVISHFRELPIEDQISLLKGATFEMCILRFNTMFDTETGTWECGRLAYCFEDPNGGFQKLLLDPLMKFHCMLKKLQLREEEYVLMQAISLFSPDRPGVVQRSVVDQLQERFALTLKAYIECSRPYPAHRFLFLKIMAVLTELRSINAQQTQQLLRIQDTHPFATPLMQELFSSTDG
smiles,measurement,setting,value
Cc1cc2nc(N)sc2cc1C,Potency,[1],inactive
same,Potency,[2],inactive
same,Potency,[3],inactive
same,Potency,[4],inactive
same,Potency,[5],inactive
same,Potency,[6],inactive
same,Potency,[7],inactive
same,Potency,[8],inactive
same,Potency,[9],inactive
same,Potency,[10],inactive
same,Potency,[11],inactive
same,Potency,[12],inactive
same,Potency,[13],inactive
same,max response,[14],0.388%
same,max response,[15],9.41% (inactive)
same,activity change % (negative = inhibition),[16],-0.19% (inactive)
same,Potency,[17],inactive
O=C=Nc1ccc(Cl)c(Cl)c1,Potency,[18],31.6 µM (active)
same,Potency,[4],inactive
same,Potency,[5],inactive
same,max response,[14],26.4%
same,Potency,[15],14.1 µM (active)
same,Potency,[17],5.96 µM (active)
O=Nc1ccc(Nc2ccccc2)cc1,Potency,[18],31.6 µM (active)
same,Potency,[17],inactive
CCN(CC)c1ccc(N)cc1,Potency,[18],79.4 µM (active)
same,Potency,[12],39.8 µM (active)
same,max response,[14],9.43%
same,max response,[15],-16.2% (inactive)
same,Potency,[17],29.8 µM (active)
same,Potency,[19],44.7 µM (active)
same,max response,[20],3.24% (inactive)
CC(/C=C/C=C(C)/C=C/C(=O)O)=C\C=C\C=C(C)\C=C\C=C(C)\C=C\C(=O)O,Potency,[18],inactive
same,Potency,[1],inactive
same,Potency,[3],inactive
same,Potency,[6],inactive
same,Potency,[7],inactive
same,Potency,[8],inactive
same,Potency,[9],inactive
same,Potency,[10],inactive
same,Potency,[11],inactive
same,Potency,[13],inactive
same,max response,[14],-20%
same,max response,[15],16.8% (inactive)
same,activity change % (negative = inhibition),[16],-2.15% (inactive)
same,Potency,[17],inactive
same,activation,[19],9.06% (inactive)
same,max response,[20],10.8% (inactive)
CCOc1ccc2nc(N)sc2c1,Potency,[18],inactive
same,Potency,[1],inactive
same,Potency,[2],inactive
same,Potency,[3],inactive
same,Potency,[4],inactive
same,Potency,[5],inactive
same,Potency,[6],inactive
same,Potency,[7],inactive
same,Potency,[8],inactive
same,Potency,[9],inactive
same,Potency,[10],inactive
same,Potency,[11],inactive
same,Potency,[12],inactive
same,Potency,[13],inactive
same,max response,[14],-8.45%
same,max response,[15],-7.66% (inactive)
same,activity change % (negative = inhibition),[16],-4.05% (inactive)
same,Potency,[19],10 µM (active)
O=[N+]([O-])c1cc(N(CCO)CCO)ccc1NCCO,Potency,[1],inactive
same,Potency,[2],inactive
same,Potency,[5],inactive
same,Potency,[6],inactive
same,Potency,[9],inactive
same,Potency,[11],inactive
same,Potency,[12],inactive
same,Potency,[13],inactive
same,max response,[14],5.15% and -22.9%
same,max response,[15],0.262% (inactive) and 0.951% (inactive)
same,activity change % (negative = inhibition),[16],14.2% (inactive) and 12% (inactive)
same,activation,[19],-2.68% (inactive) and -1.58% (inactive)
same,max response,[20],-6.76% (inactive) and -5.03% (inactive)
